# Data as given in PubChem BioAssay AID1220 (Sanford-Burnham Center for Chemical Genomics, 2008).
# Out of some 190,000 compounds screened, about 1,300 (0.68%) were called active. The sample holds actives, similar compounds and a random draw of the others, so the mix is not that of the screen. No stated cut-off is given here; in the data, active means inhibition above about 50%; inactive means the rest.
# Target: Mannose-6-phosphate isomerase (Homo sapiens) (UniProt P34949)
# Assay: MPI inhibition at elevated mannose 6-phosphate – biochemical, fluorescence intensity, high mannose 6-phosphate, primary screen (AID 1220)
# Conditions: recombinant PMI enzyme, coupled fluorescence intensity; at 20 µM; active compounds read high
# Mannose-6-phosphate isomerase (Homo sapiens), sequence (P34949 whole entry, looked up): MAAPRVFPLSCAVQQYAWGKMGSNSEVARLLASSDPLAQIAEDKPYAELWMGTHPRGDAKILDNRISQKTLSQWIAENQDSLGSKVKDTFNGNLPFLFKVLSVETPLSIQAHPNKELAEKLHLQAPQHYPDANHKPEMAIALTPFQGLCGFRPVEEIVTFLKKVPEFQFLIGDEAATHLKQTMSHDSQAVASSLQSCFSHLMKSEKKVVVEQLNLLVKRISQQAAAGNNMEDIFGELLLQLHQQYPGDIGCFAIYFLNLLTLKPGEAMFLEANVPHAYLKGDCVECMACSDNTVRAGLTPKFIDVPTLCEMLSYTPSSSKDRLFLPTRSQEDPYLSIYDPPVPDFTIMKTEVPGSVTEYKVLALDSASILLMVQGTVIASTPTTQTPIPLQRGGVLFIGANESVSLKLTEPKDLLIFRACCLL
row,Structure (SMILES),inhibition
1,CCN(CC)c1ccc(/C=N/N2CCN(Cc3ccc(C)cc3C)CC2)c(O)c1,39.8% (inactive)
2,O=C(CCC(=O)N/N=C/c1cc(Cl)cc(Cl)c1O)NCc1ccccc1,17.9% (inactive)
3,CN(C)N1C(N)=C(C#N)C(c2ccccc2)C2=C1CCCC2=O (centres undefined),42.1% (inactive)
4,CN1COc2ccc3ccccc3c2C1,67.8% (active)
5,CCOc1cc(N2CCOCC2)c(OCC)cc1NC(=O)c1ccc(C)cc1,27.3% (inactive)
6,COc1ccc(-n2c(N)c(C(=O)NCC3CCCO3)c3nc4ccccc4nc32)c(OC)c1 (centres undefined),45% (inactive)
7,O=C(O)c1ccccc1/C=N/Nc1nc(N2CCCCC2)nc(N2CCCCC2)n1,-0.2% (inactive)
8,O=C(COC(=O)[C@H](Cc1ccccc1)NC(=O)c1ccco1)NC(c1ccccc1)c1ccccc1,11.5% (inactive)
9,COc1ccc(-c2nn(CCC#N)cc2/C=N/O)cc1OC,10.3% (inactive)
10,N#C/C(=C/c1ccc(N2CCOCC2)o1)c1ccc(Br)cc1,50.4% (active)
11,CCOC(=O)C1=C(CSc2nc(-c3ccccc3)ccc2C#N)OC(N)=C(C#N)C1c1ccc(OC)cc1 (centres undefined),29.4% (inactive)
12,CCOC(=O)c1c(NC(=O)CN2CCCc3ccccc32)sc(C)c1CC,7.2% (inactive)
13,O=C(CNCCC1=CCCCC1)Nc1ccccc1N1CCCCC1,-0.7% (inactive)
14,Cc1ccc(NC(=O)C2CCCN2C(=O)NC2CCCCC2)cc1 (centres undefined),7.7% (inactive)
15,COc1ccc(N=C2C(=O)Nc3ccccc32)cc1,43% (inactive)
16,O=C(c1cc2nc(-c3ccc(Cl)cc3)cc(C(F)(F)F)n2n1)N1CCOCC1,9.1% (inactive)
17,COc1cccc(C2CC(c3ccc(C(C)C)cc3)n3nc(N)nc3N2)c1 (centres undefined),11.2% (inactive)
18,C=CCn1c(SCC(=O)Nc2cccc3ccccc23)nc(O)c(CC)c1=O,-3.4% (inactive)
19,CC(=O)CC(=O)Nc1ccc(C(N)=O)cc1,6.1% (inactive)
20,O=C(O)CCCC(=O)Nc1ccccc1C(=O)N1CCOCC1,-1.4% (inactive)
21,Cc1nn(Cc2ccccc2)c(C)c1NC(=O)CCCn1nc(C)c([N+](=O)[O-])c1C,-2.1% (inactive)
22,CCOC(=O)N1CCC(N2Cc3cccc(C(=O)Nc4ccc(F)cc4)c3C2=O)CC1,-3.9% (inactive)
23,CCN(CC(=O)Nc1cccc(C(C)=O)c1)S(=O)(=O)c1ccc(C)cc1,-6.4% (inactive)
24,CCc1ccc(C(=O)CSc2ncn[nH]2)cc1,-20.5% (inactive)
25,C=CCc1cccc2cc(C(=O)NCc3cccnc3)c(=O)oc12,3.6% (inactive)

row,Structure (SMILES),inhibition
1,O=C(Nc1ccc2oc(Cc3ccc(Cl)cc3)nc2c1)c1cccnc1,7.7% (inactive)
2,CCC(C)C(=O)Nc1ccc(OC)cc1OC (centres undefined),5.6% (inactive)
3,CO/N=C/CC(=O)c1cnc(-c2ccccc2)s1,57.6% (active)
4,CCc1ccc(OCC(=O)OCC(=O)c2ccc3c(c2)NC(=O)CO3)cc1,5% (inactive)
5,Cc1cccc(OCCOc2ccccc2C=C(C#N)C#N)c1,11% (inactive)
6,O=C(c1ccc2c3c(cccc13)CC2)C1CCCN(Cc2ccncc2)C1 (centres undefined),-2.1% (inactive)
7,Cc1ccc(C2=NC(=O)/C(=C/c3cc(O)c(O)c(Br)c3)S2)cc1,53.2% (active)
8,Nn1cnnc1N/N=C/c1cc([N+](=O)[O-])c(Cl)cc1Cl,-35.2% (inactive)
9,CN(C)c1nc(Oc2ccc(=O)[nH]n2)nc(N2CCCCC2)n1,-0.1% (inactive)
10,O=C(Nc1ccc(S(=O)(=O)Nc2ncccn2)cc1)C1COc2ccccc2O1 (centres undefined),8.2% (inactive)
11,CCN(CC)C(=O)c1ccc(Cn2cc([N+](=O)[O-])cn2)o1,0% (inactive)
12,COc1cc(CNn2cn[nH]c2=S)cc(Br)c1OCc1ccccc1F,0.2% (inactive)
13,CCOC(=O)c1c(C)oc2c1c(C(c1ccccc1)N1CCOCC1)c(O)c1ccccc12 (centres undefined),30.5% (inactive)
14,CN(C)c1cccc2c(C=C(C#N)C#N)ccc(N(C)C)c12,63.9% (active)
15,COc1cc(NC(=O)COC(=O)C2CC2)c(C)cc1[N+](=O)[O-],-8% (inactive)
16,Cc1ccsc1/C=N/N=C1\C(=O)Nc2ccccc21,5.3% (inactive)
17,CCNC(=S)Nc1ccc(S(=O)(=O)Nc2cc(C)nc(C)n2)cc1,-7.6% (inactive)
18,CCCOC(=O)c1ccc(Oc2c(-c3ccc(O)cc3O)n[nH]c2C)cc1,5.2% (inactive)
19,Cc1ccc(CN(Cc2cc3cc4c(cc3[nH]c2=O)OCCO4)Cc2nnnn2Cc2ccco2)cc1,17.2% (inactive)
20,CC(C)CCC(C)N=Cc1c(O)n(Cc2ccccc2)c(=O)c2ccccc12 (centres undefined),6.3% (inactive)
21,COc1cc([N+](=O)[O-])cc2sc(NC(=O)C(C)(C)C)nc12,17% (inactive)
22,CC(=O)N(c1c(C)n(C)n(-c2ccccc2)c1=O)C1(C(=O)NC2CCCCC2)CCCCC1,1.3% (inactive)
23,COc1ccccc1/C=N/Nc1cc(N(C)C)nc(N(C)C)n1,63.4% (active)
24,Cc1ccc(S(=O)(=O)Nc2ccc(O)c(Sc3ncn[nH]3)c2)cc1,27.6% (inactive)
25,O=C1S/C(=C\c2ccc(N3CCOCC3)o2)C(=O)N1c1ccccc1,53.8% (active)

row,Structure (SMILES),inhibition
1,O=[N+]([O-])c1cc(CN2CCCC2)c2cccnc2c1O,44.4% (inactive)
2,C#Cc1ccc([C@H]2C=C(C(=O)O)O[C@@H](OCc3ccc(CO)cc3)C2)cc1,9.9% (inactive)
3,COc1ccc(OC)c(NS(=O)(=O)c2cc(OC)ccc2OC)c1,2.8% (inactive)
4,c1ccc2c(-n3cnnn3)cccc2c1,1.3% (inactive)
5,CCNC(=O)/C(=C\C=C\c1ccccc1)NC(=O)c1ccc(Br)o1,-11.4% (inactive)
6,CCOC(=O)c1cc2c(ccn2C)n1CC(=O)N1CCCC(C)C1 (centres undefined),7.2% (inactive)
7,O=C(CSc1nc2ccccc2c(=O)n1-c1ccccc1)N1CCc2ccccc2C1,8% (inactive)
8,CC(=O)N(C)c1ccc(NC(=S)Nc2cccc3ccccc23)cc1,55.1% (active)
9,COc1cccc(-n2c(N)c(C#N)c3ccc([N+](=O)[O-])cc3c2=O)c1,16.8% (inactive)
10,CCC(C)NC(=O)C1CCCCN1S(=O)(=O)c1ccc(F)cc1 (centres undefined),-2.3% (inactive)
11,O=C(Nc1ccc(N2CCOCC2)cc1)c1ccccc1SCC(=O)N1CCCC1,4.1% (inactive)
12,O=C(C1CCCCN1S(=O)(=O)c1ccccc1)N1CCN(C(c2ccccc2)c2ccccc2)CC1 (centres undefined),9.8% (inactive)
13,O=C(c1ccc(-c2ccccc2)cc1)N1CCC(C(=O)N2CCCC2)CC1,5.4% (inactive)
14,COc1cc(CN2CCC(C(=O)NC3CCCC3)CC2)ccc1O,3.5% (inactive)
15,CCc1nnc(NC(=O)CSc2nnc3c(C)cc4c(C)ccc(C)c4n23)s1,2.3% (inactive)
16,COc1ccc(C(=O)NCc2nnc(SCC(=O)Nc3cccc(F)c3)o2)cc1,-10.6% (inactive)
17,CCN1C(=O)c2cccc3c(NS(=O)(=O)c4ccc(NC(C)=O)cc4)ccc1c23,55.9% (active)
18,CC(=O)OCCNc1cc(SC(C)C)c2nonc2c1[N+](=O)[O-],52% (active)
19,CC(C)c1ccc(/C=N/NC(=O)c2cccc(Cl)c2)cc1,-5.5% (inactive)
20,O=C(Cn1cnc2ccccc2c1=O)Nc1ccc2c(c1)OCCO2,52.9% (active)
21,CC(C)CNC(=O)COC(=O)c1cc(S(=O)(=O)N(C)C)ccc1N1CCCC1,4.7% (inactive)
22,Cc1ccccc1NC(=O)C1CCCN(S(=O)(=O)c2c(C)noc2C)C1 (centres undefined),-2.1% (inactive)
23,O=C(Nc1ccc2c(c1)OCO2)c1ccc(S(=O)(=O)NCC2CCCO2)cc1 (centres undefined),-2.4% (inactive)
24,O=[N+]([O-])c1ccc(Oc2ccc(F)cc2)c2ccncc12,17.6% (inactive)
25,CN(C)/C=N/C1=C(C#N)C(c2cccs2)c2ccc3ccccc3c2O1 (centres undefined),55.2% (active)

row,Structure (SMILES),inhibition
1,CC(=O)c1ccc(Oc2nc(-c3cccnc3)nc3ccccc23)cc1,-4.3% (inactive)
2,CCOC(=O)C1(Cc2ccccc2C)CCCN(Cc2cn(C)nc2C)C1 (centres undefined),12.5% (inactive)
3,CCOc1cc(N2CCOCC2)c(OCC)cc1NC(=O)c1ccccc1,28.4% (inactive)
4,COCCN1C(=O)c2oc3ccccc3c(=O)c2C1c1ccc(O)c(OC)c1 (centres undefined),0.7% (inactive)
5,CCCn1c(CNc2ccccc2O)nc2ccccc21,34.6% (inactive)
6,COCCN=C1NN=C(c2cc(C)n(CC3CCCO3)c2C)CS1 (centres undefined),54.9% (active)
7,CCN(CC)c1ccc(/C=N/NC(=O)OC)c(O)c1,27.7% (inactive)
8,CN(C)C(=O)c1ccc2c(c1[N+](=O)[O-])C(=O)c1ccccc1C2=O,-16.2% (inactive)
9,O=C(C1=C[C@@H](c2ccc(C(F)(F)F)cc2)C[C@@H](OCCCCO)O1)N1CCOCC1,-1.4% (inactive)
10,CC(C)CC(C(=O)NC1CCCC1)N(Cc1ccc2c(c1)OCO2)C(=O)c1snc(C(N)=O)c1N (centres undefined),3.1% (inactive)
11,COC(=O)c1nnn(-c2nc(N3CCOCC3)nc(N3CCOCC3)n2)c1C,8.7% (inactive)
12,CCOc1cc(NC(=S)NCc2ccco2)c(OCC)cc1NC(C)=O,7.1% (inactive)
13,COC(=O)CC1C(=O)NCCN1Cc1cn(-c2ccc(C)cc2)nc1-c1cccc(C)c1 (centres undefined),52.9% (active)
14,Cn1ccnc1C(O)c1ccccc1 (centres undefined),15.2% (inactive)
15,COc1ccccc1NC(=S)N1CCN(C(=O)c2ccco2)CC1,-3% (inactive)
16,COc1ccc(/C=C/C(=O)c2ccc(OC)cc2OC)c(OC)c1,9.4% (inactive)
17,COc1ccc([N+](=O)[O-])cc1COc1cc(C)cc2oc(=O)cc(-c3ccccc3)c12,58% (active)
18,O=C(O)/C(=C\c1ccc(Cl)c([N+](=O)[O-])c1)c1ccc(S(=O)(=O)N2CCCCC2)s1,57% (active)
19,COc1cc(Br)cc(C=Nc2cccc(C(F)(F)F)c2)c1O,15.9% (inactive)
20,Cc1c(N=CC=Nc2c(C)n(C)n(-c3ccccc3)c2=O)c(=O)n(-c2ccccc2)n1C,-5.1% (inactive)
21,CC1(C)CC(NCCN2CCN(C3=CC(=C(C#N)C#N)CC(C)(C)C3)CC2)=CC(=C(C#N)C#N)C1,12.4% (inactive)
22,Nc1cc(N2CCCC2)c(Cl)cc1[N+](=O)[O-],25.9% (inactive)
23,CCC(C)(C(=O)NC1CCCCC1)N(Cc1cccs1)C(=O)c1ccccn1 (centres undefined),-2% (inactive)
24,Cc1cc(N2CCN(C)CC2)nc2ccc(NC(=S)N3CCCCCC3)cc12,24.8% (inactive)
